# Screening results as filed in PubChem.
# Only some compounds are listed: those with a hit (about 6.5% of all), similar ones and a draw of the others.
# VACV Venus inh: vaccinia inhibition (Venus reporter). Potency, µM (doses to about 36.5 µM), inactives show top-dose activity change, negative = inhibition, hits mostly inhibitors. Vaccinia virus Venus reporter expression, fluorescence. 330,000 tested, 0.46% active; calls by dose curve; tested in A549 cells; note: potency is the fitted concentration of half-maximal effect; nearly all actives have a fitted effect of over 30% in size
# HCMV inh: inhibitors of human cytomegalovirus. 410,000 tested, 4.5% active. HFF cells, HCMV-luciferase reporter, 72 h; hits give low values. activity change, negative = inhibition, % at 57.5 µM; in the data active = activity change below about -60%; inconclusive = no clear call, values can overlap the other calls; inactive = above about -39%
#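 Screen run at 2 compound doses on HFFs infected with reporter HCMV, MOI 1 PFU/cell. Luciferase activity from cell lysates at 72 h post infection gave inhibition relative to buffer-only and Salinomycin wells.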
# Marburg entry inh: blocks Marburg virus binding to or entry into cells; Marburg virus pseudotyped entry inhibition, cell reporter; 300,000 tested, 1.8% active; Potency, µM (highest dose often 37.8 µM), for the others: at the top dose activity change, negative = inhibition, hits mostly inhibitors; calls by dose curve; tested in HEK293 cells; note: potency is the fitted concentration of half-maximal effect
# FMDV antiviral: antivirals against foot and mouth disease virus | Potency, µM (highest dose often 57.9 µM), for inactives: at the top dose activity change, negative = inhibition, actives largely listed as inhibitors | 410,000 tested, 1.2% active | FMDV antiviral cell-based qHTS; calls by dose curve; tested in HEK293T cells; note: read-out not given here; potency is the fitted concentration of half-maximal effect; nearly all actives have a fitted effect of over 45% in size
# Vaccinia mCherry: vaccinia inhibition (mCherry reporter); 310,000 tested, 0.63% active; Vaccinia virus mCherry reporter infection, fluorescence; Potency, µM (doses to about 36.5 µM), inactives show top-dose activity change, negative = inhibition, actives largely listed as inhibitors; calls by dose curve; tested in A549 cells; note: potency is the fitted concentration of half-maximal effect; nearly all actives have a fitted effect of over 35% in size
# Lassa entry inh: inhibitors of Lassa virus binding or cell entry; AID 540256; Potency, µM (highest dose often 37.9 µM), for inactives: at the highest dose activity change, negative = inhibition, most hits filed as inhibitors; 300,000 tested, 1.2% active; Lassa virus pseudotype entry inhibition, cell reporter; calls by dose curve; tested in HEK293 cells; note: potency is the fitted concentration of half-maximal effect; nearly all actives have a fitted effect of over 50% in size
# Active calls of the source: *; i = inactive; ? = inconclusive; / = no result shown; [ ] = another dose, or the depositor's remark. % is set by controls: 0 for no effect and ±100 for the full control effect.
SMILES,VACV Venus inh,HCMV inh,Marburg entry inh,FMDV antiviral,Vaccinia mCherry,Lassa entry inh
Cc1cccc(NC(=O)CSc2nncn2C)c1,-3%,6,-4%[46.1 µM],1%,12%,21%[46.1 µM]
O=C(N/N=C/c1cc(Br)ccc1O)c1cccc(N2CCCC2=O)c1,?,-12,23µM*,-22%,7.9µM*,?
CC1CCc2c(c3ccccc3n2C(=O)CCl)C1 (stereo not given),-26%,-13,-24%[46.1 µM],20µM*,-28%,-8%[46.1 µM]
CCc1nnc(N/N=C/c2ccccc2F)n1N,?,-80*,?,18%,?,/
O=[N+]([O-])c1ccc(N2CCN(c3cccc(Cl)c3)CC2)cn1,-20%,?,8.9µM*,-22%,?,?
O=[N+]([O-])c1ccc(S(=O)(=O)CC(CN2CCOCC2)N2CCOCC2)cc1 (stereo not given),?,-102*,?,6%,?,?
Cn1cccc1C(=O)N1CCC[C@@]2(CCN(C(=O)Nc3cccc(F)c3)C2)C1,/,/,/,0%,/,/
CCC(Sc1nc2ccsc2c(=O)n1Cc1ccc(C(=O)O)cc1)C(=O)Nc1cc(Cl)ccc1C (stereo not given),-5%,-95*,/,-6%,-3%,/
COc1ccc(CCNc2nc(-c3ccc(C)cc3)cc(C(F)F)n2)cc1OC,-10%,-25,11%[46.1 µM],-11%,-21%,?
O=C(Cc1ccsc1)NNC(=O)c1ccccc1O,-24%,-61*,-1%[46.1 µM],9%,?,?
COc1ccc(-n2cc3c(c2-c2cccc(Br)c2)c(=O)n(C)c(=O)n3C)cc1OC,-5%,-7,11%[46.1 µM],0%,-21%,-1%[46.1 µM]
O=C(COc1ccccc1)NCc1nnc2c3ccccc3c(-c3ccccc3)nn12,-13%,-63*,/,-13%,-9%,/
O=C1CC(=O)OC(c2ccc([N+](=O)[O-])cc2)O1,13µM*,/,/,10µM*,13µM*,/
COc1cccc(C(=O)c2ccncc2C(=O)O)c1OC,-3%,-27,/,-19%,-13%,/
CCCc1c(CC)c(=N)c2ccccc2n1C,-23%,-87*,-12%,?,-22%,-18%[14.3 µM]
Cc1ccc(C(=O)NNC(=O)CCCN2C(=O)/C(=C/c3ccccc3Cl)SC2=S)cc1,-4%,?,11µM*,?,i,?
Cc1nc(N/N=C/c2cccc(F)c2)cc(N2CCOCC2)n1,-18%,11,7.9µM*,?,?,-20%
C=C(C)C(=O)C=Cc1ccc(Br)cc1,/,/,6%[14.2 µM],/,/,/
O=C(c1ccc2c(c1)N(Cc1ccccc1)C(=O)c1ccccc1S2(=O)=O)N1CCN(c2ccccn2)CC1,-2%,-35,3.5µM*,8%,-11%,?
Clc1ccc(C(c2ccccc2)c2c[nH]c3ccccc23)s1 (stereo not given),-20%,-67*,/,0%,-25%,0%[46.1 µM]
C=CC(=O)NC(NC(=O)C=C)c1ccccc1F,?,-27,-4%[46.1 µM],-7%,7.9µM*,-17%
CC1CCCC=CC2CC(O)CC2C(O)/C=C\C(=O)O1 (stereo not given),/,/,0.4µM*,/,/,/
O=C(Nc1ccc2c(c1)CCCN2C(=O)c1cccs1)c1ccccc1C(F)(F)F,-2%,-71*,/,-28%,-8%,?
COc1ccc(Cl)cc1NC(=O)c1nnn(CC(=O)Nc2ccc3c(c2)OCO3)c1N,/,70,/,-14%,/,/
CCC(=O)N[C@@H]1c2ccccc2C2(CCN(Cc3cnc(N(C)C)s3)CC2)[C@H]1OC,-3%,/,/,8%,-13%,/
SMILES,VACV Venus inh,HCMV inh,Marburg entry inh,FMDV antiviral,Vaccinia mCherry,Lassa entry inh
COc1cc2nc(CC(O)c3nc4cc(OC)c(OC)cc4[nH]3)[nH]c2cc1OC (stereo not given),-22%,/,/,/,-3%,/
O=C(Nc1ccc(Nc2ccccc2)cc1)c1c(Cl)cccc1Cl,-10%,-75*,?,16%,?,-18%[46.1 µM]
COC(=O)c1cccc(-n2nnnc2SCC(=O)Nc2cc(C)on2)c1,-7%,-91*,11%,-2%,/,8%
O=C(N[C@H]1C/C=C\C[C@H](CC(=O)N(CCO)Cc2ccccc2)C(=O)N[C@@H](c2ccccc2)COC1=O)OCC1c2ccccc2-c2ccccc21,?,/,/,-4%,i,/
CN1C(=O)C(C)(C)c2cc(S(=O)(=O)NCC3CCC(C(=O)NC4CCCCC4)CC3)ccc21 (stereo not given),-2%,-39,0%[46.1 µM],-10%,i,14%[46.1 µM]
O=C(Nc1ccc(N2CCCCC2)cc1)c1ccc2c(c1)OCCO2,/,-91*,?,-22%,/,?
COc1ccc(NC(=O)C2=CC(c3ccc(C)cc3)=NS(=O)(=O)N2C)cc1OC,-11%,-62*,/,?,i,/
N#CC(c1ccc(Cl)nn1)c1ccccc1Cl (stereo not given),-10%,-63*,22%,59%,/,3%
COc1ccc(C(C(=O)NC(C)(C)C)N(CCO)C(=O)CCC(=O)Nc2cc(C)on2)cc1 (stereo not given),-1%,0,8%[46.1 µM],14%,-6%,?
COC(=O)C1=C(C(=O)OC)SC2(S1)C(C(=O)OC)=C(C(=O)OC)SC1=C2c2cc(C)cc(C)c2NC1(C)C,-1%,32,14%,-21%,-9%,?
COc1ccc(/C=N/NC(=O)c2[nH]c3ccc(Cl)cc3c2-c2ccccc2)c(C(=O)O)c1OC,-27%,-99*,-29%,3%,-9%,2%
CC(C)C[C@H]1CN(CCCC[C@H]2CNC(=O)C(=O)N2CC2CCCCC2)C(=O)C(=O)N1Cc1ccccc1,1%,-20,/,13%,-11%,/
CC1CCCCN1S(=O)(=O)c1ccc(C(=O)Nc2nnc(-c3ccco3)o2)cc1 (stereo not given),?,-70*,?,0%,?,?
COc1ccc(NC(=O)COC(=O)CN2C(=O)C3CC=CCC3C2=O)c([N+](=O)[O-])c1 (stereo not given),-4%,-22,7%,3%,i,-1%
CCOC(=O)C1(C(F)(F)F)N=C(C(F)(F)F)Nc2cc(C)c(C)cc21 (stereo not given),-17%,-38,?,-22%,i,-5%
CC(=O)C1=C(C)N(Cc2ccccc2)C(=O)NC1c1ccc(Br)cc1 (stereo not given),/,/,-4%[14.2 µM],/,/,16%[14.3 µM]
CSCCC(NC(=O)c1ccc(Cl)c([N+](=O)[O-])c1)C(=O)N1CCN(C/C=C/c2ccccc2)CC1 (stereo not given),-13%,8,?,?,-13%,?
Cc1ccc(NC(=S)Nc2ccc(Cl)c(Cl)c2)c(OC(F)F)c1,?,-75*,?,?,i,2%
O=C(/C=C/c1ccccc1)Nc1ccc(CN2CCOCC2)cc1,/,-27,/,33%,/,/
CCCCCCNC(=O)c1cc(S(=O)(=O)N2CCc3ccccc32)ccc1F,/,-69*,/,-14%,/,/
Cc1[nH]nc2ncc(C(=O)c3ccccc3O)cc12,/,-82*,4%,-27%,/,2%
